Laboratory results as given in PubChem BioAssay AID624491 (Broad Institute, 2012).
Screen size: about 1,800 compounds; about 1,400 (78%) were called active. Not shown: some 2% with an inconclusive outcome.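 Rule for the calls: active = fitted curve crossing a set activation limit at or below the highest valid dose tested; inconclusive = flat fit at 30 to 70% activation, or poor fit; inactive = the rest, including signal decreases.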 So high a share suggests a set chosen from earlier hits. The list is a sample of the results. Potency and affinity values are given separately.

assay: blockers of NLG process in reporter cells – D54 ERlucT cells, luminescence, cherry-picks, dose response (AID 624491); conditions: D54 ERlucT glycosylation luciferase reporter, 24 h, 100% = twice neutral-control luminescence; series mostly up to 19.5 µM; activation (NLG inhibition): at the top concentration;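 note: signal gain reflects blocked N-linked glycosylation of a luciferase reporter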

Activation (NLG inhibition), inactive:
O=C(Nc1cccc2ncccc12)c1ccc([N+](=O)[O-])o1 -15.3%
O=C(Nc1cccc(-c2nc3ncccc3o2)c1)c1sc2ccccc2c1Cl 0.539%
C(=N\Nc1nc2ccccc2[nH]1)/c1ccc2ncccc2c1 818%
COc1ccc(/C=C/C(=O)c2ccccc2)cc1COc1ccccc1F 34.3%
CC(=O)Nc1cccc(-c2ccnc3c2CC(C)(C(=O)NCc2cccc(Cl)c2)O3)c1 (stereo unspecified) 37.3%
CC1(C(=O)NCC2CCOCC2)Cc2c(-c3cccc(C(F)(F)F)c3)ccnc2O1 (stereo unspecified) 63.4%
CC1(C(=O)NCC2CC2)Cc2c(-c3cccc(C(F)(F)F)c3)ccnc2O1 (stereo unspecified) 52.2%
Cc1nc(C)c(C(=O)N/N=C/c2c[nH]c3ccccc23)s1 48.2%
CCOc1ccc(C(C)=O)cc1COc1cccnc1[N+](=O)[O-] 40%
O=C(Oc1c(Cl)cc(Cl)c2cccnc12)c1ccco1 15.2%
COc1ccccc1NC(=O)c1ccc(-c2ccc(Br)cc2)o1 45.2%
Cc1ccc(OCCNC(=O)c2cccc(S(=O)(=O)NCc3ccccc3)c2)cc1 35%
CCCCn1c(SCC(=O)Nc2cc(C(F)(F)F)cc(C(F)(F)F)c2)nnc1C(CC)N(C)C (stereo unspecified) 17.5%
COc1ccc(Oc2ccc(/C=C/C(=O)c3cccc(OC)c3)cc2[N+](=O)[O-])cc1 -4.01%
Cc1cnc2cc(Cl)c(Cl)cc2n1 18.3%
CCOC(=O)C1=C(C)N=C2SC=C(C)N2C1c1ccc(OC)cc1 (stereo unspecified) 34%
COc1ccc(CCNC(=O)c2cc(-c3ccco3)on2)cc1OC 97.5%
O=C(/C=C/c1ccccc1Cl)c1ccc(O)cc1 4.1%
O=C(/C=C/c1cccnc1)c1ccc(F)c(F)c1 -67.7%
O=C(C=Cc1cccnc1)c1ccccc1 45.6% [at 5 µM]
CCOC(=O)c1[nH]c(C)c(C(=O)c2ccc(C)cc2)c1C 24.6%
